Laboratory results: PubChem BioAssay (NCI)
This is part of a sample that, as a whole, favours compounds with a hit. Of some 83,000 tested, about 20% had one in any assay.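 Each cell line was grown in a 96-well plate and treated with one concentration of compound for 48 hours. Values below 10 were considered active.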 A number with no mark means an inactive call. The source made the active and inactive calls.

tested on: MDA-MB-435 melanoma; assay: NCI-60 one-dose screen, 48 h (100 = growth as untreated, 0 = no growth, -100 = all killed); conditions: 10 µM unless noted

Structure (SMILES)	growth
[2H]C([2H])([2H])Oc1ccc(F)cc1/C=C/C(=O)/C=C(O)/C=C/c1cc(F)ccc1OC([2H])([2H])[2H]	84.5%
C=CC(=O)Nc1ccc(Nc2nccc(-c3ccc(N4CCCC4)c(C#N)c3)n2)cc1	-11.8% (active)
N#CC1=C(N)Oc2ccc3ccccc3c2C1c1ccc([N+](=O)[O-])cc1 (stereo unspecified)	-51.3% (active)
CCOC(=O)c1nn(CC(O)c2ccccc2)c(NC(=O)Nc2cccc(F)c2)c1C (stereo unspecified)	99.9%
Nn1c(=O)c(=O)[nH]c2c(cnn2-c2ccccc2)c1=O	107%
O=[N+]([O-])c1cc(NS(=O)(=O)c2ccccc2)ccc1NS(=O)(=O)c1ccccc1	123%
C=C1C(=O)O[C@H]2[C@H]1CC/C(COC(=O)NCc1ccc(Cn3c(=O)sn(-c4ccc(C#N)cc4)c3=O)cc1)=C\CC[C@@]1(C)O[C@@H]21	59.6%
Cc1nc2c(c(=O)[nH]1)C(c1ccccc1)c1ccc3ccccc3c1O2 (stereo unspecified)	-16.2% (active)
COC1=C(C)C(=O)N2[C@@H]1[C@H](c1ccccc1)OC21C=CC(=O)C=C1	-48.8% (active)
COc1cccc(CCNc2ncnc3c2ncn3Cc2nnc3c4ccccc4c(Cl)nn23)c1	57.5%
Fc1ccc(Cn2cc(CSc3nc4ccccc4o3)nn2)cc1	102%
CC(=O)ON1CCCC(P(=O)(OCCSC(=O)C(C)(C)C)OCCSC(=O)C(C)(C)C)C1=O (stereo unspecified)	48.5%
O=c1cc(-c2ccccc2)[nH]c2ncc(-c3ccc(F)cc3)n12	-12% (active)
COC(=O)c1ccc(NC(=O)Nc2ccc(C(=O)OC)cc2)cc1	109%
N#C/C(=C\c1ccc(-c2cccc(C(F)(F)F)c2)o1)c1ccccc1	99.1%
COc1ccc2cc(-c3ccnc4c(N=Nc5ccc(Cl)cc5)c(N)nn34)ccc2c1	105%
O=C(Cc1ccc(NC(=O)c2cccc(Cl)c2)cc1)NCc1ccccc1	-30.1% (active)
CCS/C(Nc1ccccc1)=C(\C#N)C(=O)Nc1ccc(OC)cc1	-47.9% (active)

Structure (SMILES)	growth
CC[N+]1(CC)CC[N+]2(CCCC(C)CC2)CC1 (stereo unspecified)	110%
COc1ccc(C(=O)/C=C/c2ccc(Cl)cc2)cc1S(=O)(=O)Nc1c(N)nc(SC)[nH]c1=O	80%
C=C1C(=O)O[C@H]2[C@H]1CC/C(COC(=O)/C=C/C(=O)OC/C1=C/CC[C@@]3(C)O[C@H]3[C@H]3OC(=O)C(=C)[C@@H]3CC1)=C\CC[C@@]1(C)O[C@@H]21	80.4%
O=C1/C(=C\c2cccc3nccnc23)SC(=S)N1CCc1ccc(O)cc1	97.4%
O=S(=O)(NCCNc1nccc(-c2c(-c3ccc(F)c(O)c3)nc3sccn23)n1)c1ccc(F)cc1	4.98% (active)
CC/C=C\C[C@H](O)C/C=C1/C(=O)C=C[C@@H]1C/C=C\CCCC(=O)O	36.9%
O=C1/C=C/[C@@H](O)[C@@H]2C[C@@H](O)C[C@H]2/C=C/CCC[C@H](CCO)O1	9.98% (active)
COc1cc(-c2nc3sccn3c2-c2ccnc(NCCNS(=O)(=O)c3ccc(Cl)cc3)n2)ccc1F	9.48% (active)
C#Cc1cccc(Nc2nc(C)nc3cc(NC(=O)CCl)ccc23)c1	-51.1% (active)
O=C(NNC(=O)c1ccc(NC(=O)c2ccccn2)cc1)Nc1ccc2ccccc2c1	110%
CC1(C)C(N)=Nc2cc(OCCCN3Cc4ccccc4C3)c(OCC3CC3)cc21	66.6%
CN(CCC(=O)c1ccccc1)CCC(=O)c1ccccc1	102%
CCSc1oc(C)nc1[P+](c1ccccc1)(c1ccccc1)c1ccccc1	25.3%
C=CCC(CCCC)(C(=O)OCC)C(=O)OCC	110%
Fc1cccc(-c2ccc3c(c2)C2(CCNCC2)CN3)c1	108%
CN(C)S(=O)(=O)Oc1ccc(-c2sc3cc(OS(=O)(=O)N(C)C)ccc3c2C(=O)c2ccc(OCCN3CCCCC3)cc2)cc1	78.6%
COc1cc2c(cc1OCCCCN1CCN(C(=S)SCCC(C#N)(c3ccccc3)c3ccccc3)CC1)N=C[C@@H]1CCCN1C2=O	-17% (active)
CC(C)(C)n1cc(-c2ccnc(NCCNS(=O)(=O)c3ccc(O)cc3)c2)c(-c2cccc(O)c2)n1	101%
